# Compound activity deposited in PubChem BioAssay by several laboratories.
# Sampled rows, rich in hits. Any-hit rate of the full collection: about 2.2%.
# RTF Ca sens act: cardiac RTF calcium sensitization; IANBD-labeled TnC RTF fluorescence at EC20 calcium; 0% EC20 calcium, 100% full calcium; activation, % at 7.2 µM; 340,000 tested, 0.24% active; AID 493008;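 active means activation above the mean over all tested compounds plus 3 SD, cut at about 30% in these data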;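 further: rise in fluorescence read as greater calcium sensitivity of cardiac thin filaments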
# Myeloid diff 2: compounds promoting myeloid differentiation. ER-HoxA9 myeloid progenitors, lysozyme-GFP differentiation, flow cytometry. calls only at 10 µM. 360,000 tested, 1% active. AID 624256;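 active means normalized GFP-positive differentiation at or above the plate's own cutoff, the solvent-only control mean plus 3 SD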;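 further: cells exposed to compound for four days before flow analysis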
# CRFR2-BP ag: CRF-BP/CRF-R2 complex agonism. HEK293 CRF-R2/CRF-BP, calcium dye fluorescence (FLIPR); percent of saturating CRF peptide response. activation, % at 13.2 µM. 350,000 tested, 0.46% active. AID 588473;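 active means activation of at least 50%, plus an integration ratio under a set limit after plate pattern correction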;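 further: plate controls were neutral control wells without compound for no effect and CRF at EC100 for full effect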
# RTF Ca sens inh: cardiac RTF calcium desensitization; inhibition, % at 7.15 µM; 340,000 tested, 0.12% active; IANBD-labeled cardiac RTF, Ca2+ fluorescence;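 active means inhibition above the mean inhibition of all tested compounds plus 3 SD, cut at about 17% in these data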;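 further: assay run at fixed EC70 calcium of 1.6 mM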
# CRFR2-BP antag: antagonists of CRF-binding protein/CRF-R2 receptor complex | HEK293 CRF-R2/CRF-BP, CRF-induced calcium fluorescence | inhibition, % at 11.8 µM | 350,000 tested, 0.59% active | AID 588475;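 active means inhibition of the ligand-induced calcium signal above about 50% at the single tested concentration, limit read from the data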
# Myeloid diff CP1: myeloid differentiation induction. shares compounds with Myeloid diff 2. 2,300 tested, 2% active. AID 651706. calls only. ER-HoxA9 myeloid progenitors, GFP/Mac1 double-positive flow;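 active means share of green or green-and-red cells above 9 and 9% in run 1 or 4 and 3% in run 2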
# GFP autofluor: counter-screen for myeloid differentiation promoters: compound fluorescence; shares compounds with Myeloid diff 2; ER-HoxA9 myeloid progenitors, no estrogen, GFP autofluorescence flow cytometry; vehicle wells 0%, positive control 100%; fluorescence response, % (no concentration beside the values); 2,300 tested, 7.4% active;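 active means over 5% cells positive for green fluorescent reporter, or over 2% positive for both it and APC stain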;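 further: range taken on the double positive population between DMSO and positive control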
# * = called active by the depositor; i = inactive; ? = inconclusive; · = no result given; + = active, no number.
SMILES,RTF Ca sens act,Myeloid diff 2,CRFR2-BP ag,RTF Ca sens inh,CRFR2-BP antag,Myeloid diff CP1,GFP autofluor
O=C(N/N=C(\CC(=O)c1cccs1)C(F)(F)F)c1ccncc1,·,i,0,·,-2,·,·
COc1cc(C2NC(=O)CCC2[N+](=O)[O-])c(OC)cc1Br (stereo not drawn),-2,i,3,-4,6,·,·
CN(c1ccc(C(=O)NCc2ccc3c(c2)OCO3)cc1)S(=O)(=O)c1ccccc1,-1,i,2,4,4,i,1
N#Cc1ccsc1NC(=O)C1CC(=O)N(Cc2ccccc2)C1 (stereo not drawn),-4,i,0,-11,21,i,0
O=C(COc1ccc2c(c1)oc(=O)c1ccccc12)NCCN1CCOCC1,2,i,0,-9,10,·,·
CCc1ccc(CCC(=O)Nc2ccc(Cl)cc2)o1,-8,·,-2,0,3,·,·
O=C(/C=C\Nc1ccccn1)c1ccc(Cl)cc1,-4,+,-2,-25,-17,i,0
CCOC1=C/C(=C/c2c(N)n3nc(-c4ccccc4)sc3nc2=O)C=CC1=O,·,+,73*,·,-134,i,5.2*
O=C(Nc1ccc(-c2nc3ccccc3[nH]2)cc1)c1ccc2c(c1)OCO2,0,i,0,1,8,·,·
CCOC(=O)[C@@H]1[C@H]2COc3ccccc3[C@H]2N2C(=O)N(c3ccccc3)C(=O)[C@]12C,3,i,-1,0,2,·,·
C[C@H]1CN([C@@H](C)CO)C(=O)CCCn2nncc2CO[C@H]1CN(C)S(=O)(=O)c1cccc(F)c1,·,i,2,·,10,i,0
C/C(=N/NC(=O)c1ccc(C)nc1)c1ccc2c(c1)CCCC2,-5,i,-2,3,-21,·,·
C/C1=C\CCC2C(/C=C(\C)CC1)OC(=O)C2CN1CCCCC1 (stereo not drawn),-3,?,2,5,3,·,·
CCCCN1C[C@H](Cc2ccccc2)[C@@H](CC(=O)Nc2ccccc2)C1=O,-15,i,1,-12,-3,i,0
Cc1ncsc1CCSc1nc2ccccc2c(=O)n1C,-2,i,0,-3,-2,i,0
O=C1NC2=C(C(=O)CCC2)C(c2cccc([N+](=O)[O-])c2)N1 (stereo not drawn),-2,i,-2,-7,6,·,·
O=S(=O)(c1cccc(-c2nnc(SCc3ccc(Cl)cc3)o2)c1)N1CCCCC1,5,+,12,-16,-5,i,19*
Cn1cccc1C1CCCN1CC(=O)Nc1ccc(C(N)=O)cc1 (stereo not drawn),1,i,2,-7,-11,·,·
CCOC(=O)N1CCN(C(=O)c2nn(C)c3c2CSc2ccccc2-3)CC1,4,i,-3,0,21,·,·
CCOC(=O)C1(Nc2nccs2)Sc2ccccc2NC1=O (stereo not drawn),-2,+,-1,5,1,i,0
CCC(C)c1ccc(N(CC(=O)NC(C)(C)C)C(=O)CNC(=O)c2cccs2)cc1 (stereo not drawn),-4,i,2,-10,1,·,·
CC(=O)n1cc(C2C(=O)CCCC2=O)c2ccccc21,-2,i,1,-3,2,i,1
Cc1ccc(Oc2ccc(Cl)cc2NC(=O)c2cnccn2)cc1,10,+,2,7,4,i,0
CC1(C)Cc2ccccc2C(Nn2cnnc2)=N1,-1,i,1,-5,-2,·,·
C=CC[C@H](CC(=O)N(CCO)Cc1ccccc1)C(=O)N[C@@H](COC(=O)[C@@H](CC=C)Cc1ccc(F)cc1)Cc1c[nH]c2ccccc12,-10,i,3,-4,14,i,0
SMILES,RTF Ca sens act,Myeloid diff 2,CRFR2-BP ag,RTF Ca sens inh,CRFR2-BP antag,Myeloid diff CP1,GFP autofluor
O=C(CNC(=O)OCc1ccccc1)NC1CCCCCCC1,13,+,0,8,-12,i,0
COc1cccc(OC)c1OC(=O)c1ccccc1,-3,i,2,1,35,·,·
O=c1oc2ccccc2cc1-c1nc2c(s1)CCc1ccccc1-2,9,i,22,-10,-66,·,·
CN1CCc2c(sc(/N=C/c3ccco3)c2C(N)=O)C1,18,i,22,-29,2,·,·
CCN1CCN(c2ccc(S(=O)(=O)N3CCCCC3)cc2NC(=O)c2ccc([N+](=O)[O-])s2)CC1,-10,+,-1,10,-6,i,0
COc1ccc(-c2cc(-c3cc(OC)ccc3O)[nH]n2)cc1,6,i,17,14,-5,i,1
CCN(CCCNC(=O)Cn1ncc2c([nH]c3ccc(C)cc32)c1=O)c1ccccc1,0,i,0,-5,7,·,·
Cc1ccccc1S(=O)(=O)c1cc2ccccc2nc1N,11,i,-2,-1,-7,i,0
CC(C)(C)c1ccc(NC(=O)CC2(C(F)(F)F)OCCO2)cc1,4,i,-3,-16,1,i,2
O=C1C(O)=C(O)C(=O)c2ccccc21,-7,i,-1,-6,-3,i,0
CCN(CC)S(=O)(=O)c1ccc(Cl)c(NC(=O)c2ccccc2C)c1,-3,i,2,-2,22,·,·
CC(=O)c1c(O)cc(=O)n(-c2ccccc2)c1-c1ccc(C)cc1,0,i,2,-10,0,i,0
CCn1c(C(C)NS(=O)(=O)c2ccc(Cl)cc2)n[nH]c1=S (stereo not drawn),0,i,-3,-5,12,·,·
COc1ccccc1-n1c(=S)sc2c(=O)n(Cc3ccco3)c(SC)nc21,-2,i,3,-6,60*,i,0
Cc1ncc([N+](=O)[O-])n1CC(=O)Nc1cc(Cl)ccc1Cl,-2,i,-2,2,20,·,·
Cc1ccc(-c2nn3c(C)nnc3s2)cc1NC(=O)CSc1ccc(Cl)cc1,6,+,-4,-11,-21,+,5
COc1ccc(NC(=O)C2CCCN(S(=O)(=O)c3cccs3)C2)cc1OC (stereo not drawn),11,+,0,-6,6,i,0
Cc1cc(-c2cccs2)c2c(n1)sc1c(=O)[nH]c(=O)[nH]c12,5,i,3,-8,-31,i,36*
CCOC(=O)c1c(NC(=O)CSc2nc3ccccc3o2)sc(C)c1C,-5,i,0,-2,15,·,·
CSc1ccc(C2NC(=O)c3c(sc4c3CCN(C)C4)N2)cc1 (stereo not drawn),22,i,45,-37,-76,·,·
COc1cccc(N2CCN(c3ccc4nnc(CCC(=O)Nc5ccccn5)n4n3)CC2)c1,-2,i,1,-3,-4,·,·
COc1ccc(-n2c(Cc3cccn3C)nnc2SCC(=O)Nc2nc(C)cs2)cc1,11,i,-3,-6,29,i,0
Cc1ccccc1/C=C/c1cc[n+](C)cc1,4,?,1,-12,-29,·,·
CCN1/C(=N\N)c2cccc3cccc1c23,9,+,2,-33,-12,i,94*
O=C(OCC(=O)N1CCN(S(=O)(=O)c2ccccc2)CC1)C1CCC1,7,i,0,1,11,·,·
